Data: PubChem BioAssay (Tox21)
Results filed as inconclusive are left out. The source made the active and inactive calls. Calls follow the shape of the dose curve; as a rule, active = well fitted activation curve with a large enough effect in the repeat runs; inconclusive = weak or mixed curves; inactive = flat fitted curve, though single readings scatter. Where a SMILES comes first, the peptide text is derived from it. [ ]: non-standard residue; d: D form. pGlu = O=C1CC[C@@H](C(=O)O)N1

Test: A CellTox Green Cytotoxicity Assay to monitor cytotoxicity in HepG2 cells - 8 hour (AID 1224890); also: nearly all actives have a fitted effect of over 45% in size
Conditions: CellTox Green fluorescence; series mostly up to 76.8 µM; cytotoxicity increase: at the top concentration
Excerpt: National Center for Advancing Translational Sciences [NCATS]
NIH Chemical Genomics Center [NCGC]
U.S. Environmental Protection Agency [EPA]
National Institutes of Environmental Health Sciences [NIEHS]
National Toxicology Program [NTP]
Cell-based models are critical for drug discovery. Determining the natural cytotoxic effects resulting from test compounds is an essential research activity. A CellTox Green Cytotoxicity Assay to monitor cytotoxicity in real time of continues cell culture during 40 hours of the compound treatment was used to screen Tox21 10K library compounds in HepG2 cells. CellTox Green Cytotoxicity Assay is a nonlytic, homogeneous, biofluorescent method to measure cytotoxicity in cell culture after experimental manipulation. The assay system uses a proprietary asymmetric cyanine dye that is excluded from viable cells but preferentially stains the dead cell's DNA. […] Viable cells produce no appreciable increases in fluorescence. Therefore, the fluorescence signal produced by the binding interaction with dead cell DNA is proportional to cytotoxicity.
The mixture of HepG2 cell suspension and reagents were dispensed at 600cells/6 ul/well in 1536-well tissue culture treated black solid bottom plates using a Multidrop dispenser. After the assay plates were incubated at a 37 C/5% CO2 incubator for 5 hours, 23 nL of compounds dissolved in DMSO, positive and negative controls was transferred to the assay plate by a pintool work station. The plates were incubated at 37 C for 40 hours. The fluorescence intensity were measured at 0h, 8h, 16h, 24h, 32h and 40h time points using ViewLux plate reader during compound treatment.
% is scaled to controls: 0 for no effect and ±100 for the full control effect.

Row | Structure (SMILES) | cytotoxicity increase
1 | Nc1ccccn1 | 0.391% (inactive)
2 | CC(C)(C)OC(=O)c1cccc(N)c1 | 14.7% (inactive)
3 | CN1CC(=O)N/C1=N/C(=O)Nc1cccc(Cl)c1 | -3.01% [at 35.3 µM] (inactive)
4 | CC(C)COC(=O)c1ccc(N)cc1 | -6.54% [at 35.3 µM] (inactive)
5 | CCCC[N+](C)(CCCC)CCCC | -0.884% (inactive)
6 | CN1C(C)(C)CC(O)CC1(C)C | -4.25% (inactive)
7 | CCNC(=O)[C@@H]1CCCN1C(=O)[C@H](CCCN=C(N)N)NC(=O)[C@H](CC(C)C)NC(=O)CNC(=O)[C@H](Cc1ccc(O)cc1)NC(=O)[C@H](CO)NC(=O)[C@H](Cc1c[nH]c2ccccc12)NC(=O)[C@H](Cc1cnc[nH]1)NC(=O)[C@@H]1CCC(=O)N1 ([pGlu]HWSYGLRP-NHEt) | -12.1% [at 35.3 µM] (inactive)
8 | Cc1c(N)c(=O)n(-c2ccccc2)n1C | -19.2% [at 35.3 µM] (inactive)
9 | CC(COc1ccccc1)NN (stereo not given) | -2.41% [at 35.3 µM] (inactive)
10 | CC(=O)OCC(=O)[C@@]1(O)[C@H](C)C[C@H]2[C@@H]3CCC4=CC(=O)C=C[C@]4(C)[C@@]3(F)[C@@H](O)C[C@@]21C | 1.65% [at 35.3 µM] (inactive)
11 | c1ccc2sc(SN3CCOCC3)nc2c1 | 1.07% [at 35.3 µM] (inactive)
12 | Cc1nc(C2CCCCC2)c(-c2ccc(S(N)(=O)=O)c(F)c2)o1 | 6.65% [at 35.3 µM] (inactive)
13 | CCN[C@@H]1C[C@H](N)[C@@H](OC2OC(CN)=CCC2N)[C@H](O)[C@H]1O[C@H]1OC[C@](C)(O)[C@H](NC)[C@H]1O (stereo not given in full) | 3.81% [at 0.29 µM] (inactive)
14 | O=C(O)c1cc(C(=O)O)cc(C(=O)O)c1 | -1.41% (inactive)
15 | CO/N=C(\C(=O)N[C@@H]1C(=O)N2C(C(=O)O)=C(CSc3nc(=O)c(O)nn3C)CS[C@H]12)c1csc(N)n1 | 3.54% [at 35.3 µM] (inactive)
16 | CCCCS(=O)(=O)N[C@@H](Cc1ccc(OCCCCC2CCNCC2)cc1)C(=O)O | -15.6% [at 35.3 µM] (inactive)
17 | C=COCC1CCC(COC=C)CC1 (stereo not given) | -0.757% (inactive)
18 | CN1[C@@H]2CC[C@H]1CC(OC(=O)C(O)c1ccccc1)C2 (stereo not given in full) | -1.42% [at 35.3 µM] (inactive)
19 | O=C(O)c1cn(C2CC2)c2cc(N3CCNCC3)c(F)cc2c1=O | 0.687% [at 35.3 µM] (inactive)
20 | c1coc(CNc2ncnc3nc[nH]c23)c1 | 0.548% (inactive)

Row | Structure (SMILES) | cytotoxicity increase
21 | CO[C@@]1(NC(=O)CSC[C@@H](N)C(=O)O)C(=O)N2C(C(=O)O)=C(CSc3nnnn3C)CS[C@@H]21 | -6.45% [at 35.3 µM] (inactive)
22 | CCCCCCC1CCC(=O)O1 (stereo not given) | 8.66% (inactive)
23 | CO[Si](C)(OC)c1ccccc1 | -1.79% (inactive)
24 | C[N+](C)(C)CCCCCCCCCC[N+](C)(C)C | -15.3% [at 35.3 µM] (inactive)
25 | CCCCCC(C)N (stereo not given) | -8.7% [at 35.3 µM] (inactive)
26 | CCCCCCCCCCCCCCCCCCO | -0.796% [at 35.3 µM] (inactive)
27 | O=C(O)CCSCCC(=O)O | 10% (inactive)
28 | C=CCCCCCCCCC(=O)OCC | -5% (inactive)
29 | C[C@@H]1CCC[C@H](C)N1 | -0.902% [at 35.3 µM] (inactive)
30 | CC1=NS(=O)(=O)c2cc(Cl)ccc2N1 | -7.73% [at 35.3 µM] (inactive)
31 | Nc1ccn([C@@H]2O[C@H](CO)[C@@H](O)C2O)c(=O)n1 (stereo not given in full) | 4.53% (inactive)
32 | Clc1cc(Cl)cc(Cl)c1 | -0.307% (inactive)
33 | CC(C)(CCC(=O)O)C(=O)O | -0.848% (inactive)
34 | CCOc1ccc2nc(S(N)(=O)=O)sc2c1 | 1.13% [at 35.3 µM] (inactive)
35 | CCN(CC#N)c1cccc(C)c1 | 1.96% (inactive)
36 | COc1cc(C(=O)NCc2ccc(OCCN(C)C)cc2)cc(OC)c1OC | -1.21% [at 35.3 µM] (inactive)
37 | CCCC(C)C(=O)OCC (stereo not given) | -9.9% (inactive)
38 | O=[N+]([O-])c1ccc(/C=N\O)o1 | -12.5% [at 35.3 µM] (inactive)
39 | CC1=CCC(O)(C(C)C)CC1 (stereo not given) | 1.01% (inactive)
40 | OCCc1ccccn1 | -8.95% (inactive)
